Data on 6 molecules can be found in PubChem BioAssay (NCATS).

Each structure is given as a SMILES string. Records with an inconclusive call do not appear. The source made the active and inactive calls. Unless noted, calls come from the whole dose curve; as a rule, active = well fitted curve in the direction sought with a large enough effect; inconclusive = small, poorly fitted or top-dose-only effect, or another doubt; inactive = no such curve, though single readings can be large; an effect the other way counts as inactive or inconclusive.

In experiment [1] the target is Lysosomal acid glucosylceramidase (Homo sapiens) (UniProt P04062). Description: Glucocerebrosidase-p2 (AID 348; in the data active = potency below about 10 µM; note: potency is the fitted concentration of half-maximal effect). The conditions noted are these: purified GBA, blue fluorogenic substrate, 40 min. Summed up:
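Normal human glucocerebrosidase (0.2 nM) with blue fluorogenic substrate (80 uM final) in citrate/phosphate pH 5.9 with 10mM sodium taurocholate, 0.01% tween-20; 40 min RT, NaOH/glycine stop; fluorescence Ex 365/Em 440; AC50 from a titration from 0.6 nM upwards.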

The target in experiment [2] is Cytochrome P450 1A2 (Homo sapiens) (UniProt P05177). Put plainly: p450-cyp1a2 (AID 410; calls by dose curve; note: potency is the fitted concentration of half-maximal effect). An outline of the steps: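 Read-out is luminescence from luciferin produced by CYP1A2 demethylation of Luciferin-ME (100uM, at Km). Detection reagent stopped the 60 min NADPH-dependent reaction; signals were normalized to 57 uM furafylline.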
Cytochrome P450 1A2 (Homo sapiens), sequence (P05177 whole entry, looked up): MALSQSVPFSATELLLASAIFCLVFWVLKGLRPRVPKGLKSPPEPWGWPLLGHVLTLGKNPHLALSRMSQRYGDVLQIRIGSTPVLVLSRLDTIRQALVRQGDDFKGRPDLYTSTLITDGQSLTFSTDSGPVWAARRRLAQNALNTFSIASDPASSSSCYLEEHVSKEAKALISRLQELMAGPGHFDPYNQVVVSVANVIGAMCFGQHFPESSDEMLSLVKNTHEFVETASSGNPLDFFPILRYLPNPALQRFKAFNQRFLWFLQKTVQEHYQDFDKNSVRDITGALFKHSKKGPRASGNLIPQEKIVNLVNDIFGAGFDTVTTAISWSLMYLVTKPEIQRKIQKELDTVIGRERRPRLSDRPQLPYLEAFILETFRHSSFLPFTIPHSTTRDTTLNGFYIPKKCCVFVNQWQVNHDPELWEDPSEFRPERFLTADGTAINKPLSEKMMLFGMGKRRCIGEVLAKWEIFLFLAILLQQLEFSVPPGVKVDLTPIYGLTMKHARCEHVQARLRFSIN
Experiment [3] is described as follows: NFAT Signaling Pathway (AID 444; active = well fitted curve in either direction with a large enough effect, not every such curve was filed as active;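 note: carbachol stimulus at about its EC50 of 1 µM final; % is set by controls: 0 for no effect and ±100 for the full control effect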). The conditions noted are these: Jurkat NFAT-bla M1, carbachol, beta-lactamase ratio, 5 h; at 7.69 µM (top of the series) unless noted. Summed up:
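Jurkat cells with NFAT-driven β-lactamase reporter and co-expressed M1 receptor, stimulated with carbachol (final 1 uM, ~EC50), compound titration, 5 h at 37 °C. CCF4 loaded 1 h at RT; 460/530 nm ratio gave %activity and AC50.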

Experiment [4] has as its target Glucocorticoid receptor (Homo sapiens) (UniProt P04150). Put plainly: GR-GFP Redistribution (AID 450;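 active = compounds whose dose series gives a full or clear partial fitted curve of increased nuclear translocation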; note: potency is the fitted concentration of half-maximal effect). The conditions noted are these: U2OS GR-GFP nuclear translocation, laser cytometry, 2 h.
For experiment [5] the target is unchanged. Put plainly: GR-EFC Redistribution (AID 451; calls by dose curve; note: potency is the fitted concentration of half-maximal effect). The following applies: CHO-K1 GR-EFC translocation, beta-gal luminescence, 2 h. Summed up: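 CHO-K1 cells expressing nuclear EA and GR-ED fragments of b-gal; compounds titrated up to 46 uM final, 2 h at 37 C. GR nuclear translocation read as complemented b-gal luminescence after 1 h RT detection.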
Experiment [6] deals with 3',5'-cyclic-AMP phosphodiesterase 4B (Homo sapiens) (UniProt Q07343). Description: qHTS Assay for Inhibitors of PDE-IV (AID 607; active = well fitted activation curve with a large enough effect in the main read-out, with a control signal flat, not every such curve was filed as active; note: % of control where 0% means no effect). Summed up: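 ACTOne HEK293 cells carry a modified cAMP-gated CNG channel and express endogenous PDE4; plated 1000 cells/well, compounds up to 22.9 uM final. Membrane-potential dye fluorescence (ex 535/em 590) was read; parental cells received 10 uM forskolin + 100 uM RO 20-1724.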
3',5'-cyclic-AMP phosphodiesterase 4B (Homo sapiens), sequence (Q07343 whole entry, looked up): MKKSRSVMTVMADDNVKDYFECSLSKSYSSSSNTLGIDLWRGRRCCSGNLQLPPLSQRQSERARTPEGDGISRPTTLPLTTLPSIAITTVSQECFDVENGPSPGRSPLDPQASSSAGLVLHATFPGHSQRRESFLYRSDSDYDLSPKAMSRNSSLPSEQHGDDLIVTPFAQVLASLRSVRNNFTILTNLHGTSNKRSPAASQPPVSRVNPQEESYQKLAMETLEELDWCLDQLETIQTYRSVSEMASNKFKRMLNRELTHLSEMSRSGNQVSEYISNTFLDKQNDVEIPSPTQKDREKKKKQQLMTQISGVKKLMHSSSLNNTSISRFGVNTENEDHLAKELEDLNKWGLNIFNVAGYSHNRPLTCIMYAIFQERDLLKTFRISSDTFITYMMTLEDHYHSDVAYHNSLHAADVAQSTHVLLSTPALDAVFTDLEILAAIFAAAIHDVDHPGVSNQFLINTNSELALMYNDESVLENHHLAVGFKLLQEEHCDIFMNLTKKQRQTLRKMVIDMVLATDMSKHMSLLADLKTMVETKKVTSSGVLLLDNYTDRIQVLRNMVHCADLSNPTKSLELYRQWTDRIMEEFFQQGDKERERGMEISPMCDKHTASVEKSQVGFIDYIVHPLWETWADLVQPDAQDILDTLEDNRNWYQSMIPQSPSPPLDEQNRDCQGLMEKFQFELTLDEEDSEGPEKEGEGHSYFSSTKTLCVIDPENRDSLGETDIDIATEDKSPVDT
In general terms: qHTS replaces the single test concentration by a dilution series.

Experiment [7] deals with Cytochrome P450 3A4 (Homo sapiens) (UniProt P08684). Description: qHTS Assay for Activators of Cytochrome P450 3A4 (AID 885). Note: nearly all actives have a fitted effect of over 65% in size. Summed up:
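CYP3A4 activity: Luciferin-PPXE O-dealkylation, 25uM substrate, 200mM KPO4, RT throughout. Read-out is luciferase luminescence; higher values reflect activation.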

A short description of experiment [8]: qHTS Assay for Identification of Small Molecule Agonists for Hypoxia Response Element Signaling Pathway (AID 914; active = well fitted activation curve with a large enough effect in the signal ratio, with a control signal flat, not every such curve was filed as active; the % refers to the signal ratio; note: potency is the fitted concentration of half-maximal effect). The conditions noted are these: ME-180 HRE-bla reporter, beta-lactamase ratio, CoCl2, 17 h; activation: stronger effect = higher value. An outline of the steps: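 Cells were plated overnight, pin-dosed with compound in a titration series, co-stimulated with EC50 CoCl2 and incubated 17 hours at 37 degrees Celsius. CCF4 substrate was then loaded, and AC50 values came from the 460nm/530nm ratio.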

Experiment [9] in a line: qHTS Assay for Lipid Storage Modulators (AID 1519; calls by dose curve). The conditions noted are these: Drosophila S3 cells, BODIPY lipid droplet/cell ratio, laser cytometry, cells loaded with oleic acid; for activity change, negative = inhibition: at 57.5 µM (top of the series). Summed up:
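Cells seeded at 5,000 per well were treated with compounds over a concentration series and loaded with oleic acid (400 uM, as added). Lipid droplet fluorescence (488 nm excitation, 500-530 nm channel) was read by laser-scanning cytometry and normalized to 20 uM Triacsin C.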

In experiment [10] the target is Dual specificity protein kinase CLK4 (Homo sapiens) (UniProt Q9HAZ1). Description: qHTS Assay for Inhibitors of CDC-like Kinase 4 (Kinase-Glo Assay) (AID 1770). Note: nearly all actives have a fitted effect of over 65% in size. Note: potency is the fitted concentration of half-maximal effect. Summed up:
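Luminescent ATP-depletion read-out (Kinase-Glo) after 4.5 h room-temperature reaction of Clk4 (25 nM final) with RS peptide (100 uM) and ATP (1 uM), pH 7.5 Tris buffer with MgCl2 and DTT.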

The target is the same in experiment [11]. Description: qHTS Assay for Inhibitors of CDC-like Kinase 4 (ADP-Glo Assay) (AID 1771). Note: nearly all actives have a fitted effect of over 70% in size. Note: potency is the fitted concentration of half-maximal effect. An outline of the steps:
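In this ADP-Glo format, 1 uM ATP and 100 uM RS peptide served as substrates for 25 nM Clk4 in Mg2+/EGTA/DTT/Triton buffer; reactions ran 1 hr at room temperature before luminescent ADP quantification.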

Experiment [12] shares this target. Put plainly: qHTS Assay for Inhibitors of CDC-like Kinase 4 (ADP-FP Assay) (AID 1795).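 Note: recombinant human CLK4 phosphorylating RS repeat peptide at 1 µM ATP; % is set by controls: 0 for no effect and ±100 for the full control effect; nearly all actives have a fitted effect of over 60% in size.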 An outline of the steps: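 Kinase activity was measured as ADP production using Transcreener orange tracer (4 nM) and ADP antibody (1 ug/mL) fluorescence polarization, with ADP calculated from a calibration curve. The 1 h reaction contained 6.25 nM Clk4, 1 uM ATP and 100 uM RS peptide at pH 7.5 with Mg2+.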

Experiment [13] concerns the target Ubiquitin carboxyl-terminal hydrolase 1 (Homo sapiens) (UniProt O94782). Put plainly: Inhibitors of USP1/UAF1: Pilot qHTS (AID 504865).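 Note: rhodamine fluorescence freed from ubiquitin-rhodamine substrate followed over time; top concentration of the series differs between compounds; % is set by controls: 0 for no effect and ±100 for the full control effect; nearly all actives have a fitted effect of over 35% in size.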 An outline of the steps: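 Deubiquitinase activity followed as kinetic rhodamine fluorescence release from 150 nM Ub-Rho. 1 nM USP1/UAF1 with compound, after 15 min room-temperature preincubation, in HEPES pH 7.8 buffer containing TCEP, EDTA, BSA and Tween-20.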

The nature of experiment [14]: AP1 Signaling Pathway (AID 357; active = well fitted curve in either direction with a large enough effect, not every such curve was filed as active;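 note: ME-180 reporter cells stimulated with EGF at its EC50 level; % is set by controls: 0 for no effect and ±100 for the full control effect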). The following applies: ME-180 AP-1-bla reporter, EGF-induced, beta-lactamase ratio, 5 h; at 7.69 µM (top of the series) unless noted. Summed up: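 Titration-series screen for positive or negative modulators of EC50 EGF-induced signaling in ME-180 cells carrying an AP-1-driven beta-lactamase reporter. After 5 hours at 37 degrees Celsius, CCF4 460nm/530nm emission ratio gave %Activity; AC50 values derived.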

Experiment [15] in a line: Stat Signaling Pathway (AID 446; active = well fitted curve in either direction with a large enough effect, not every such curve was filed as active;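 note: ME-180 cervical cancer cells given 40 pM IL-6 alongside compound; SIE-controlled beta-lactamase reporter measured as 460/530 nm FRET emission ratio; % is set by controls: 0 for no effect and ±100 for the full control effect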). The conditions noted are these: ME-180 (cervical carcinoma) SIE beta-lactamase reporter, IL-6 stimulated, 5 h; at 7.69 µM (top of the series) unless noted. An outline of the steps: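 Compound effects on IL-6-induced STAT reporter activity were measured in ME-180 cells. After overnight culture, cells were co-treated with 40 pM IL-6 for 5 hrs before beta-lactamase substrate loading at room temperature.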

Experiment [16] addresses Mitogen-activated protein kinase 10 (Mus musculus) (UniProt Q61831). Description: JNK3 AlphaScreen Assay (AID 530; active = well fitted curve in either direction with a large enough effect, not every such curve was filed as active;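 note: kinase came from lysate of stimulated human HepG2 cells; signal reports phosphorylation of biotinylated GST-cJun 1-79 at Ser73 with 10 µM ATP; % is set by controls: 0 for no effect and ±100 for the full control effect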). An outline of the steps: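 HepG2 lysate (IL-1b/TNFa pre-activated) + biotin-GST-cJun 1-79 + anti-pSer73 cJun; cpd titration, 15 min RT; ATP 10 uM start; Tris pH 7.6, MgCl2, DTT, vanadate; beads in EDTA buffer; AlphaScreen.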
(In general: In Alpha technology, singlet oxygen from a donor bead excites a nearby acceptor bead.)

Experiment [17] deals with Cytochrome P450 3A4 (Homo sapiens) (UniProt P08684). Description: qHTS Assay for Inhibitors and Substrates of Cytochrome P450 3A4 (AID 884). Note: potency is the fitted concentration of half-maximal effect; nearly all actives have a fitted effect of over 50% in size. Summed up: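 Luminescent readout of luciferin produced by CYP3A4 (20 nM) dealkylation of Luciferin-PPXE, 25 uM (its KM). NADPH-driven reaction ran 60 min at RT after 10 min compound preincubation; data scaled to 57 uM ketoconazole as 100% inhibition.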
Cytochrome P450 3A4 (Homo sapiens), sequence (P08684 whole entry, looked up): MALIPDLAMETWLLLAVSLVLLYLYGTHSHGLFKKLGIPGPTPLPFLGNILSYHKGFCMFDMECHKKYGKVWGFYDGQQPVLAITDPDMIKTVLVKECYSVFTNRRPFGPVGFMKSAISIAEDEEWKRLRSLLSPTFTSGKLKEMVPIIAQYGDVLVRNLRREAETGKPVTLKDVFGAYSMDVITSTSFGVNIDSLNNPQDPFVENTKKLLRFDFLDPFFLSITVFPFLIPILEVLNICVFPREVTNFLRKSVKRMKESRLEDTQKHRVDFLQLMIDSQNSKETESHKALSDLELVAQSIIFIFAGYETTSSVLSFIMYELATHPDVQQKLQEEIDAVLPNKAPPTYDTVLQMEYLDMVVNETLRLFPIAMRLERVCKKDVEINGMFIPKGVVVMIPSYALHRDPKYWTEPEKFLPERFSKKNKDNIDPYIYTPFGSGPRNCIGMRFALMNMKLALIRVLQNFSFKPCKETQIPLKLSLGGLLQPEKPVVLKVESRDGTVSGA

Experiment [18] addresses Cytochrome P450 2C19 (Homo sapiens) (UniProt P33261). Put plainly: qHTS Assay for Inhibitors and Substrates of Cytochrome P450 2C19 (AID 899). Note: potency is the fitted concentration of half-maximal effect; nearly all actives have a fitted effect of over 60% in size. An outline of the steps: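 Signal comes from luciferase acting on luciferin released by CYP2C19-mediated hydroxylation of Luciferin-H EGE, 10uM (KM). Assay mix: 5nM enzyme, 50mM KPO4; 60 min at 37C with NADPH regeneration. Data normalized against 57uM ketoconazole.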

The mark [19] stands for this setting: measured here: cell count channel max response.
[20] abbreviates: measured here: lipid channel max response.

Lysosomal acid glucosylceramidase (Homo sapiens), sequence (P04062 whole entry, looked up): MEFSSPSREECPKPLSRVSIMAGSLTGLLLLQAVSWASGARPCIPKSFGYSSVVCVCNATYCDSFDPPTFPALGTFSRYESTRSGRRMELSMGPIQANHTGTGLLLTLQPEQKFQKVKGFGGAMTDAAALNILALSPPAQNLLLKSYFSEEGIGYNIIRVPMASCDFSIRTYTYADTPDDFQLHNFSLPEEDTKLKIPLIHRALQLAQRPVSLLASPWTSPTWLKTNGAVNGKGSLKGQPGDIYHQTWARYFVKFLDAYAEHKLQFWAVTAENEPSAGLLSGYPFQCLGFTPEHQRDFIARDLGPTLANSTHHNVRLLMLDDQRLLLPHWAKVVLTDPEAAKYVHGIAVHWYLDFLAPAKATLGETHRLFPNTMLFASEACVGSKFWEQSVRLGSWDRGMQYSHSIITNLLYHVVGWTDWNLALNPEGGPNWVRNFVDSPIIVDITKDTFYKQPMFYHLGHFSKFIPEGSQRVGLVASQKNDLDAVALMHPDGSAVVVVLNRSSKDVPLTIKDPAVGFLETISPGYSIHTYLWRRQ
Ubiquitin carboxyl-terminal hydrolase 1 (Homo sapiens), sequence (O94782 whole entry, looked up): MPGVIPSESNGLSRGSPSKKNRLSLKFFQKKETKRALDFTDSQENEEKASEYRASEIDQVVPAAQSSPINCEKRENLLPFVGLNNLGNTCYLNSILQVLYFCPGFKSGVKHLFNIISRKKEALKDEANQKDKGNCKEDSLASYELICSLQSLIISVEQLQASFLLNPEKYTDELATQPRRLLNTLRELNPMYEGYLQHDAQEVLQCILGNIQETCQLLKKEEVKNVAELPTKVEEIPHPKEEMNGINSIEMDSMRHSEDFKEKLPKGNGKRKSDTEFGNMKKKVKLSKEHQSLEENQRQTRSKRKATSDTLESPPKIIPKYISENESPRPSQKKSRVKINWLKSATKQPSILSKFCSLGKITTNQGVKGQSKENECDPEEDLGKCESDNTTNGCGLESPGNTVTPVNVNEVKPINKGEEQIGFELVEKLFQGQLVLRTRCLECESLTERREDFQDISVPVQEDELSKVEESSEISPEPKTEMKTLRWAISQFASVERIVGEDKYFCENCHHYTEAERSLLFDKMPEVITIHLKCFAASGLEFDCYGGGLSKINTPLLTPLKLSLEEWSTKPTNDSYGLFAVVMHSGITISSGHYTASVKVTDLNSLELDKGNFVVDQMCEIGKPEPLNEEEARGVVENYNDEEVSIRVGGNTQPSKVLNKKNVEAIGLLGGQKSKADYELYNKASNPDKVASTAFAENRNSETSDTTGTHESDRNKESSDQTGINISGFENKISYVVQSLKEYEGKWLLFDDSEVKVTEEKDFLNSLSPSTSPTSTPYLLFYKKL
Glucocorticoid receptor (Homo sapiens), sequence (P04150 whole entry, looked up, the tested form may be a part): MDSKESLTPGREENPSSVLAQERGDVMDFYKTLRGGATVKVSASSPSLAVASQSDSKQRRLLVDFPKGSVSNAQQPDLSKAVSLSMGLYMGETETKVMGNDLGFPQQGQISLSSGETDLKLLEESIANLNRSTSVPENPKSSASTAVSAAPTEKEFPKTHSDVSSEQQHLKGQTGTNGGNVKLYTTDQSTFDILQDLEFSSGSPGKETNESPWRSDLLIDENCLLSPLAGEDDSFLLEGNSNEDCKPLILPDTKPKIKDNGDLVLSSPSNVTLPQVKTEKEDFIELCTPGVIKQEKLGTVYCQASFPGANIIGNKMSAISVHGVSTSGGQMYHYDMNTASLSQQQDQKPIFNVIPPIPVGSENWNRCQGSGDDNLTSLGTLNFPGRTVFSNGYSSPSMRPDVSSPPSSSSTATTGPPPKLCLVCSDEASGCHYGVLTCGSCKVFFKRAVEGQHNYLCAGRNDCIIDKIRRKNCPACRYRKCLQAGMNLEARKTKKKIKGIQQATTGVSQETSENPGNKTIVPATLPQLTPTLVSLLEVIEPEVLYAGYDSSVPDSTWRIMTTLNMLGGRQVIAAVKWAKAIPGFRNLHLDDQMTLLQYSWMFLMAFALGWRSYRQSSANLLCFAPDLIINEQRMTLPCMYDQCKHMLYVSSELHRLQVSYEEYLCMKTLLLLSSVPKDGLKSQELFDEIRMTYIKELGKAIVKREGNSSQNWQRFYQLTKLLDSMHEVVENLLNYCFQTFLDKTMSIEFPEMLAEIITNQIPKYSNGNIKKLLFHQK
Dual specificity protein kinase CLK4 (Homo sapiens), sequence (Q9HAZ1 whole entry, looked up): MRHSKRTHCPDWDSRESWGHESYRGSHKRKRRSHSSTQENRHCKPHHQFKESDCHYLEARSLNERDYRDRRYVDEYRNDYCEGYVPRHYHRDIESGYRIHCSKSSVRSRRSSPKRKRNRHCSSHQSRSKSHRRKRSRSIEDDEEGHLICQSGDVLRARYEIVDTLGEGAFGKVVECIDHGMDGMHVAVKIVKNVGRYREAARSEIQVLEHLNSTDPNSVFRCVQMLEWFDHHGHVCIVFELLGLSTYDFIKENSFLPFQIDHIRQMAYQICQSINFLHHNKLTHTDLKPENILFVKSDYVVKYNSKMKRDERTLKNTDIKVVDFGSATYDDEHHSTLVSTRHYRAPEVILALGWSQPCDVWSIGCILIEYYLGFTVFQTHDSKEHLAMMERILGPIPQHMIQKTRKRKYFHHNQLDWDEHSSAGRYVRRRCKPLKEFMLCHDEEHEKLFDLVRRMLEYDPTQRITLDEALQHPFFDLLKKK
Cytochrome P450 2C19 (Homo sapiens), sequence (P33261 whole entry, looked up): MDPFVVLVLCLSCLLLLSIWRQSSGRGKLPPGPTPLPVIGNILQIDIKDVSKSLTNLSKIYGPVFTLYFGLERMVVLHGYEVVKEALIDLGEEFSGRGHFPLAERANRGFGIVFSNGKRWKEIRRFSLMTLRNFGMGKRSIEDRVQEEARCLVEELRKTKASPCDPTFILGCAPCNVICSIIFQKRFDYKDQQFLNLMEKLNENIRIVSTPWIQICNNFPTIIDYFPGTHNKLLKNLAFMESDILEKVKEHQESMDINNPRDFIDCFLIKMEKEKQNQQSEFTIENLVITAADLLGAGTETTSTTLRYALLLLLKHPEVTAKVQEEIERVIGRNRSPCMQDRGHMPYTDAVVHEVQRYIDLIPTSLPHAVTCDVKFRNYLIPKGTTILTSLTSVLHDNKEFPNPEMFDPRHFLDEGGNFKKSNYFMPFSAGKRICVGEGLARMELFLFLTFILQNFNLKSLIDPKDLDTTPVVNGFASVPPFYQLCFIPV

As for `O=c1c(-c2ccc(F)cc2)nc2cnc(N3CCNCC3)nc2n1Cc1cccs1`, the Potency in [1] was > 11.4 µM (inactive); in experiment [2], 10 µM (active); in experiment [4] it was > 9.22 µM (inactive); in [5], > 46 µM (inactive); in [8] it was 2.51 µM (active). Moreover, the activity change, negative = inhibition is 200% [activator] (active) in experiment [3] and 1.91% (inactive) in [9]. In addition, the Potency result in experiment [6], in experiment [7], in [10], in experiment [11], in experiment [12] and in experiment [13] was “inactive” throughout. In addition, the max response in experiment [9] (setting [19]) was determined as 8.56%; in [9] (setting [20]), 9.26%.

Consider `COc1cccc(Nc2ncc3nc(C)c(=O)n(C[C@H]4CCCO4)c3n2)c1`, for which the Potency in [1] was > 11.4 µM (inactive); in experiment [4], > 9.22 µM (inactive); in experiment [5], > 46 µM (inactive); in [10] it was 12.6 µM (active); in experiment [11], 17.8 µM (active). The activity change, negative = inhibition is -22.6% (inactive) in [14], 8.96% (inactive) in experiment [3] and -3.96% (inactive) in experiment [9]. Moreover, in [15], the activity, negative = inhibition is -10.3% (inactive). Besides, the Potency result in experiment [16], in [6] and in experiment [13] was “inactive” throughout. Besides, the max response was -4.6% in experiment [9] (setting [19]) and -7.75% in experiment [9] (setting [20]).

Take `Cc1noc(C)c1-c1nc(NC2CCNCC2)c2ccccc2n1`: the results for the activity change, negative = inhibition in [14], in experiment [3] and in [9] were 34.4% (inactive), 26.2% (inactive) and 4.9% (inactive), respectively. Moreover, the Potency in experiment [2] was 5.01 µM (active); in [4], > 46 µM (inactive); in experiment [5], > 46 µM (inactive); in experiment [10] it was 25.1 µM (active); in experiment [11], 28.2 µM (active). For the same molecule, in experiment [15], the activity, negative = inhibition was 6.06% (inactive). Also, the Potency result in [16], in [6] and in experiment [13] was “inactive” each time. For the same molecule, the max response in experiment [9] (setting [19]) came out at 11.4%; in experiment [9] (setting [20]) it was 12.7%.

On to `COc1ccc(CNc2ccnc(-c3ccccc3CN(C)C)n2)c(OC)c1`, for which the results for the activity change, negative = inhibition in experiment [14], in experiment [3] and in experiment [9] were 5.22% (inactive), -25.3% (inactive) and 3.1% (inactive), respectively. For the same molecule, the Potency in experiment [2] was 15.8 µM (active); in experiment [4], > 46 µM (inactive); in experiment [5], > 46 µM (inactive); in [17] it was 5.01 µM (active). Further, in experiment [15], the activity, negative = inhibition was 9.04% (inactive). Further, the Potency result in experiment [16], in experiment [7], in experiment [10], in experiment [11], in experiment [12] and in experiment [13] was “inactive” each time. The max response worked out at 26.9% in experiment [9] (setting [19]) and 28.6% in experiment [9] (setting [20]).

`FC(F)(F)c1ccccc1-c1cncnc1NCCN1CCOCC1`: the Potency in experiment [1] was > 11.4 µM (inactive); in [2] it was 2.51 µM (active); in [4] it was > 46 µM (inactive); in experiment [5], > 46 µM (inactive); in [17], 0.794 µM (active); in experiment [8] it was 2.51 µM (active). Moreover, in [15], the activity, negative = inhibition is -11.6% (inactive). For the same molecule, the Potency result in experiment [16], in [6], in [7], in [10], in [11] and in experiment [12] was “inactive” throughout. The Potency result in experiment [13] is “inactive”. The activity change, negative = inhibition in experiment [9] is -3.84% (inactive). The max response came out at 15.3% in experiment [9] (setting [19]) and 13.3% in experiment [9] (setting [20]).

With `Clc1ccccc1-c1ccc2ncnc(NC3CCNCC3)c2c1`, the Potency in experiment [1] was > 11.4 µM (inactive); in [2] it was 15.8 µM (active); in experiment [5] it was > 46 µM (inactive); in [18], 3.98 µM (active); in [10], 25.1 µM (active); in [11], 22.4 µM (active). Also, the activity change, negative = inhibition is -8.44% (inactive) in experiment [3] and 1.65% (inactive) in experiment [9]. For the same molecule, the activity, negative = inhibition in experiment [15] was -0.786% (inactive). Moreover, the Potency entry in experiment [16], in [6] and in [13] was “inactive” each time. Besides, the results for the max response in experiment [9] (setting [19]) and in [9] (setting [20]) were 0.483% and 1.92%, respectively.
